Results from PubChem BioAssay AID2253 (Southern Research Specialized Biocontainment Screening …, 2010).
Hit rate of the full screen: of about 2,200 compounds, about 1,300 (59%) were called active. How the calls were made is not given here. So high a share suggests a set chosen from earlier hits. A selection follows. Results with a measured potency or affinity are listed apart.

Assay: human monocytic cell viability reduction – S. typhimurium screen hits, cytotoxicity control for Salmonella PhoP regulon inhibitors, dose response (AID 2253)
Conditions: THP-1 viability, CellTiter-Glo luminescence, 72 h; series mostly up to 50 µM

Question: With `CC(=O)Nc1ccc(OC(=O)c2cccnc2)cc1` as the compound, how does the outcome read?
Answer: Its outcome is “inactive”.

Question: For `COC(=O)c1sccc1NC(=O)c1cccnc1`, which outcome is on record?
Answer: The outcome was “inactive”.

Question: Which outcome does the source give for `CC(=O)Nc1ccc(C(=O)Nc2nc(-c3cc(C)n(Cc4ccccc4)c3C)cs2)cc1` here?
Answer: Its outcome is “inactive”.

Question: For `Cc1cc(-c2csc(NC(=O)c3ccc(S(=O)(=O)N(C)C)cc3)n2)c(C)n1-c1ccccc1`, which outcome is on record?
Answer: The outcome was “inactive”.

Question: For `O=C(/C=C/c1ccco1)N/C(=C\c1ccccc1)C(=O)NCCc1nc2ccccc2[nH]1`, which outcome is on record?
Answer: The outcome was “inactive”.

Question: Which outcome does the source give for `Cc1ccc2c(CN3CCC(C)CC3)cc(=O)oc2c1` here?
Answer: Its outcome is “inactive”.

Question: With `N#Cc1nc(-c2ccco2)oc1NCCCN1CCOCC1` as the compound, how does the outcome read?
Answer: Its outcome is “inactive”.

Question: Which outcome does the source give for `N#CC1=C(N)SC(N)=C(C#N)C1c1ccc([N+](=O)[O-])cc1` here?
Answer: Its outcome is “inactive”.

Question: With `CC1CCCCN1CCNS(=O)(=O)c1ccc2c(c1)oc(=O)n2C` (stereo not drawn) as the compound, how does the outcome read?
Answer: The outcome was “inactive”.

Question: For `Cn1nnnc1SCC(=O)NC1CCCCC1`, which outcome is on record?
Answer: The outcome was “inactive”.

Question: With `CC1(C)CC(=O)C2=C(C1)N(Cc1ccccc1)C(=O)C2(O)C(F)(F)F` (stereo not drawn) as the compound, how does the outcome read?
Answer: Its outcome is “inactive”.

Question: With `C/C(=N/Nc1nc(-c2ccc(Cl)cc2)cs1)c1cccs1` as the compound, how does the outcome read?
Answer: Its outcome is “inactive”.

Question: With `CCc1c(C)c2cc(Cl)c(O)c(CN3CCCCC3)c2oc1=O` as the compound, how does the outcome read?
Answer: Its outcome is “inactive”.

Question: Which outcome does the source give for `O=C(CCc1ccccc1)Nc1nc2ccc(S(=O)(=O)N3CCOCC3)cc2s1` here?
Answer: Its outcome is “inactive”.

Question: With `O=C(NCc1cn2ccsc2n1)Nc1ccc(Cl)cc1` as the compound, how does the outcome read?
Answer: Its outcome is “inactive”.

Question: With `COc1ccccc1CNc1nc2nc(C)c(C)c(=O)n2[nH]1` as the compound, how does the outcome read?
Answer: Its outcome is “inactive”.

Question: Which outcome does the source give for `O=C(c1cnsn1)N1CCN(c2ccccc2)CC1` here?
Answer: Its outcome is “inactive”.

Question: For `O=C1CC(c2ccccc2)n2nc(NC(=O)c3ccccc3)nc2N1` (stereo not drawn), which outcome is on record?
Answer: Its outcome is “inactive”.

Question: For `Cc1nc(N2CCN(c3ccccc3)CC2)nc2c1C(=O)CC(C)C2` (stereo not drawn), which outcome is on record?
Answer: The outcome was “inactive”.

Question: For `CCC(CC)NC(=O)COC(=O)c1ccc(OCC(=O)Nc2ccccc2OC)c(OC)c1`, which outcome is on record?
Answer: The outcome was “inactive”.

Question: Which outcome does the source give for `Cc1ccc(CNC(=O)Nc2cccs2)cc1` here?
Answer: The outcome was “inactive”.

Question: For `CCn1c(=O)c(=O)[nH]c2cc(C(=O)NCC3CCCCC3)ccc21`, which outcome is on record?
Answer: Its outcome is “inactive”.

Question: Which outcome does the source give for `Oc1ccc(Nc2nc(-c3cccs3)cs2)cc1` here?
Answer: Its outcome is “inactive”.

Question: For `O=C1c2ccccc2C(=O)N1c1cccc(-c2csc(Nc3ccc4c(c3)OCO4)n2)c1`, which outcome is on record?
Answer: Its outcome is “inactive”.

Question: With `Cn1c(COc2ccccc2)nnc1SCc1nc2ccccc2[nH]1` as the compound, how does the outcome read?
Answer: Its outcome is “inactive”.

Question: For `Cc1nn2c(=O)cc(CSc3nc4ccccc4[nH]3)nc2s1`, which outcome is on record?
Answer: The outcome was “inactive”.

Question: Which outcome does the source give for `c1ccc2[nH]c(CSc3nccs3)nc2c1` here?
Answer: The outcome was “inactive”.

Question: Which outcome does the source give for `O=C1NC(=O)C(=C2CCCCCC2)S1` here?
Answer: Its outcome is “inactive”.

Question: With `Cc1ncoc1C(=O)Nc1cccc(Cl)c1` as the compound, how does the outcome read?
Answer: Its outcome is “inactive”.

Question: With `CS(=O)(=O)c1ccc([C@@H](O)[C@@H](CF)NC(=O)C(Cl)Cl)cc1` as the compound, how does the outcome read?
Answer: The outcome was “inactive”.

Question: For `CC(=O)C1=C(C)Nc2ncnn2C1c1ccccc1OCc1ccccc1` (stereo not drawn), which outcome is on record?
Answer: The outcome was “inactive”.

Question: For `O=C(c1ccccc1)c1nc2ccccc2n(CCCn2c(=O)c(C(=O)c3ccccc3)nc3ccccc32)c1=O`, which outcome is on record?
Answer: Its outcome is “inactive”.

Question: For `COC(=O)CN1C(c2ccc(OC)cc2)=Nc2ccc(Cl)cc2C1c1ccccc1` (stereo not drawn), which outcome is on record?
Answer: Its outcome is “inactive”.

Question: Which outcome does the source give for `CC[C@H]1OC(=O)[C@H](C)[C@@H](O[C@H]2C[C@@](C)(OC)[C@@H](O)[C@H](C)O2)[C@H](C)[C@@H](O[C@@H]2O[C@H](C)C[C@H](N(C)C)[C@H]2O)[C@](C)(O)C[C@@H](C)CN(C)[C@H](C)[C@@H](O)[C@]1(C)O` here?
Answer: Its outcome is “inactive”.

Question: Which outcome does the source give for `CC[C@H]1OC(=O)[C@H](C)[C@@H](O[C@H]2C[C@@](C)(OC)[C@@H](O)[C@H](C)O2)[C@H](C)[C@@H](O[C@@H]2O[C@H](C)C[C@H](N(C)C)[C@H]2O)[C@](C)(O)C[C@@H](C)[C@@H]2N[C@@H](COCCOC)O[C@H]([C@H]2C)[C@]1(C)O` here?
Answer: Its outcome is “inactive”.

Question: With `COc1ccccc1CC(=O)N1CCN(c2ccccn2)CC1` as the compound, how does the outcome read?
Answer: Its outcome is “inactive”.

Question: For `COCC(=O)N(Cc1ccco1)c1nnc(C2CCOC2)s1` (stereo not drawn), which outcome is on record?
Answer: Its outcome is “inactive”.

Question: For `COc1ccc(OC)c(NC(=O)c2cc3c(Cl)nc4ccccc4c3s2)c1`, which outcome is on record?
Answer: The outcome was “inactive”.

Question: With `C=CCNc1nnc(Cl)c2ccccc12` as the compound, how does the outcome read?
Answer: The outcome was “inactive”.

Question: Which outcome does the source give for `Cc1ccc2[nH]c3c(=O)n(CCc4cnc[nH]4)cnc3c2c1` here?
Answer: Its outcome is “inactive”.

Question: Which outcome does the source give for `COc1ccc(C(=O)NCCC2=CCCCC2)cc1OC` here?
Answer: The outcome was “inactive”.

Question: For `O=P(Cc1cc[n+]([O-])cc1)(c1ccccc1)c1ccccc1`, which outcome is on record?
Answer: Its outcome is “inactive”.

Question: Which outcome does the source give for `NC(=S)c1cc2ccc(O)cc2oc1=O` here?
Answer: Its outcome is “inactive”.

Question: For `Cn1ncc(Br)c1C(=O)NCc1cccs1`, which outcome is on record?
Answer: The outcome was “inactive”.

Question: For `O=C(NCc1cccs1)Nc1cccs1`, which outcome is on record?
Answer: Its outcome is “inactive”.

Question: For `CC(C)=CCN1CCN(Cc2ccoc2)CC1CCO` (stereo not drawn), which outcome is on record?
Answer: The outcome was “inactive”.

Question: With `COc1ccc(NC(=O)CSc2nc(C)cs2)cc1OC` as the compound, how does the outcome read?
Answer: Its outcome is “inactive”.

Question: For `CSC(=NS(=O)(=O)c1ccccc1)SC`, which outcome is on record?
Answer: Its outcome is “inactive”.

Question: Which outcome does the source give for `CCn1nc(C(=O)NCc2ccco2)c(Cl)c1Cl` here?
Answer: The outcome was “inactive”.

Question: Which outcome does the source give for `O=C(NCc1ccco1)C1CC(=O)N(CCc2ccccc2)C1` (stereo not drawn) here?
Answer: The outcome was “inactive”.

Question: With `O=C(CNc1ccccc1)Nc1ccc(F)cc1` as the compound, how does the outcome read?
Answer: Its outcome is “inactive”.

Question: Which outcome does the source give for `CCN(CC(=O)Nc1ccc(N2CCOCC2)cc1)Cc1nc2ccccc2c(=O)[nH]1` here?
Answer: Its outcome is “inactive”.

Question: Which outcome does the source give for `Cc1c(C(c2cccc([N+](=O)[O-])c2O)c2c(C)n(C)n(-c3ccccc3)c2=O)c(=O)n(-c2ccccc2)n1C` here?
Answer: Its outcome is “inactive”.

Question: Which outcome does the source give for `Cc1ccc(CNC(=O)c2cccc(S(C)(=O)=O)c2)cc1` here?
Answer: The outcome was “inactive”.

Question: Which outcome does the source give for `CN(C)C(=O)c1cn(N(C)c2ncc(C(F)(F)F)cc2Cl)c(=O)c2ccccc12` here?
Answer: The outcome was “inactive”.

Question: For `CCOc1cc(C2Nc3cccc4cccc(c34)N2)ccc1O`, which outcome is on record?
Answer: The outcome was “inactive”.

Question: Which outcome does the source give for `COc1cc(C2Nc3cccc4cccc(c34)N2)cc(OC)c1O` here?
Answer: Its outcome is “inactive”.

Question: For `NC(=O)c1ccccc1NC(=O)/C=C/C(=O)O`, which outcome is on record?
Answer: The outcome was “inactive”.

Question: Which outcome does the source give for `COc1ccc(NC(=O)c2sccc2SCC#N)cc1` here?
Answer: The outcome was “inactive”.

Question: With `COC(=O)C1(O)CC(C(C)C)=NN1C(=O)c1ccc(Cl)cc1` (stereo not drawn) as the compound, how does the outcome read?
Answer: The outcome was “inactive”.

Question: For `CCCCn1cnc2sc(-c3ccccc3)cc2c1=O`, which outcome is on record?
Answer: Its outcome is “inactive”.

Question: For `CCn1cc(C(=O)O)c(=O)c2cc(F)c(N3CCNCC3)cc21`, which outcome is on record?
Answer: Its outcome is “inactive”.

Question: Which outcome does the source give for `CC(=O)Nc1ccc(C(=O)N2CCN(C(=O)c3ccco3)CC2)cc1` here?
Answer: Its outcome is “inactive”.

Question: With `COc1cc(OC)c(NC(=O)Nc2ccc(OC)c(OC)c2)cc1Cl` as the compound, how does the outcome read?
Answer: The outcome was “inactive”.

Question: With `CCn1cc(C(=O)O)c(=O)c2cc(F)c(N3CCN(C)CC3)cc21` as the compound, how does the outcome read?
Answer: The outcome was “inactive”.

Question: For `Cc1ccc(NC(=O)COc2ncnc3c(Cl)cc(Cl)cc23)cc1[N+](=O)[O-]`, which outcome is on record?
Answer: The outcome was “inactive”.

Question: With `COC(=O)CCC(=O)Nc1ccc(Cl)c(Cl)c1` as the compound, how does the outcome read?
Answer: Its outcome is “inactive”.

Question: For `O=C1OCC(CO)(CO)N=C1NNc1ccc(Cl)c(Cl)c1`, which outcome is on record?
Answer: The outcome was “inactive”.

Question: With `CC(C)Cc1oc(C(=O)O)cc1CN` as the compound, how does the outcome read?
Answer: The outcome was “inactive”.

Question: For `Cc1ccc(CNc2oc(-c3cccs3)nc2C#N)cc1`, which outcome is on record?
Answer: The outcome was “inactive”.

Question: Which outcome does the source give for `CC1C(C#N)=C(N)OC2=C1C(=O)CCC2` (stereo not drawn) here?
Answer: The outcome was “inactive”.

Question: For `CCCCN(CCCC)C(=O)c1cn(CC)c2cc(N3CCN(C)CC3)c(F)cc2c1=O`, which outcome is on record?
Answer: Its outcome is “inactive”.

Question: With `Cc1[nH][nH]c(=O)c1C(c1ccc(O)c([N+](=O)[O-])c1)c1c(C)[nH][nH]c1=O` as the compound, how does the outcome read?
Answer: The outcome was “inactive”.

Question: Which outcome does the source give for `COc1cc(CNCc2ccccn2)ccc1OCC(=O)NC(C)(C)C` here?
Answer: Its outcome is “inactive”.

Question: For `O=C(CN(c1ccc(F)cc1)S(=O)(=O)c1ccc2c(c1)OCCO2)NCc1cccnc1`, which outcome is on record?
Answer: The outcome was “inactive”.

Question: Which outcome does the source give for `COCCn1cc(C(=O)N2CCC(C)CC2)c2c3ccccc3n(C)c2c1=O` here?
Answer: The outcome was “inactive”.

Question: Which outcome does the source give for `Cc1ccc(S(=O)(=O)N2CCC(C(N)=O)CC2)c(C)c1C` here?
Answer: The outcome was “inactive”.

Question: With `O=C(NCc1cccs1)[C@@H]1CSC2c3ccccc3C(=O)N21` (stereo partly drawn) as the compound, how does the outcome read?
Answer: The outcome was “inactive”.
